Test results reported in PubChem BioAssay (NCI).
About 79,000 compounds went through this panel and 15% of them were active in at least one assay; those are over-represented in the sample as a whole. Values without a mark were called inactive. Calls of active or inactive are those of the source. Rule as the data show it: active = growth inhibition above about 70%; inactive = the rest. Where a SMILES comes first, the peptide text is derived from it. The star is where a group is joined. Boc = CC(C)(C)OC(=O)*; OBn = c1ccc(CO*)cc1

test: NCI Yeast Anticancer Drug Screen. Data for the cln2 rad14 strain (AID 165);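 also: 0% = growth equal to vehicle treated cultures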; conditions: S. cerevisiae cln2 rad14 strain, at 50.0 µM, hits give high values
Summary of the method: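 Growth inhibition, relative to vehicle-treated controls, is the read-out. The test organism is a yeast strain with defined genetic alterations, cln2 rad14.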

Row | SMILES | growth inhibition
1 | C/C=C/C1OCC(C)(C)CO1 | -46.8%
2 | CCOC(=O)C(C(=O)OCC)C(C)(C)C | -36.4%
3 | O=C1C(=O)C(CCc2ccccc2)C(=O)/C1=C\c1ccccc1 (stereo not given) | -10.4%
4 | O=C(O)C(=O)O.[Co+3].[NH-]C(Cc1ccccc1)C(=O)[O-].[NH-]CCN(CC[NH-])CC[NH-] (stereo not given) | 22.6%
5 | O=C(O)CCc1c[nH]c(=S)[nH]1 | -11.6%
6 | Cc1c([N+](=O)[O-])cc(C(C)(C)C)c(OC(=O)C(Cl)(Cl)Cl)c1[N+](=O)[O-] | 78.8% (active)
7 | COc1cc(NCCC(=O)O)c2ncccc2c1 | -18.8%
8 | CC(=O)OCCOC1c2ccccc2-c2ccccc21 | 18.6%
9 | COc1ccc2c(c1)N1CCc3cc(OC)c(OC)cc3C1C2 (stereo not given) | 9.5%
10 | O=C(Nc1cccc2c1C(=O)c1cc(Cl)ccc1C2=O)c1ccccc1 | -38.9%
11 | O=c1c(CN(CCO)CCO)c(-c2ccccc2)sc2ccccc12 | 13.1%
12 | CCOP(=O)(OCC)C1=C(P(=O)(OCC)OCC)C(F)(F)C1(F)F | -13.1%
13 | C(=Nc1ccc2c(c1)Cc1ccccc1-2)c1ccc2c(c1)OCO2 | -2.1%
14 | CCCCOB(OCCCC)Oc1c(C(C)(C)C)cc(C)cc1C(C)(C)C | 15.5%
15 | CC1=CCC2N=C(c3ccccc3)CC2(C)C1=O (stereo not given) | -11.3%
16 | COc1c2cc(C(C)(C)C)cc1CSCc1cc(C(C)(C)C)cc(c1OC)CCCCC2 | -14.1%
17 | O=C(N/N=C/C=C/c1ccccc1)c1ccccc1O | -31.7%
18 | Oc1cc(CN2CCOCC2)c(O)c(CN2CCOCC2)c1CN1CCOCC1 | 27.4%
19 | c1ccc2c(c1)c1ccccc1c1c3ccccc3c3ccccc3c21 | -18.6%
20 | Clc1ccc(SCCCCSc2ccc(Cl)cc2)cc1 | -3.45%

Row | SMILES | growth inhibition
21 | CCCCNC(=O)Oc1cccc2ccccc12 | -4.35%
22 | NC(=O)C(=CN1C(=O)/C(=C/c2ccccc2O)SC1=S)C(N)=O | 28.4%
23 | COCC(C)(CO)CC(C)CO (stereo not given) | -42%
24 | Cc1cn(C2CC3OP(=O)(OCc4ccccc4)OCC3O2)c(=O)[nH]c1=O (stereo not given) | 7.25%
25 | NC(=O)SCC(=O)Nc1ccc2cccc3c2c1CC3 | 61.6%
26 | CSC1=C(CCC(C)CCCC(C)CCCC(C)CCCC(C)CCCC(C)CCCC(C)C)C(=O)c2sccc2C1=O (stereo not given) | -17.9%
27 | O=CNC1CCCCC1c1ccc(C2CCCCC2NC=O)cc1 (stereo not given) | -1.55%
28 | Nc1ccccc1OCCOCCOc1ccccc1N | 45.4%
29 | CC1C2=C(CCCC2=O)O/C1=N\O (stereo not given) | -24.9%
30 | COc1ccccc1C(O)c1ccccc1 (stereo not given) | 11.4%
31 | O=C(CCc1nnc2s/c(=C\c3ccccc3)c(=O)n12)Nc1cc(Cl)ccc1Cl | 16.4%
32 | Cc1ccc2ccccc2[n+]1CC(=O)c1ccc2c(c1)OCO2 | 3.85%
33 | CC1(C)OC(=O)C(=Cc2ccc(O)cc2)C(=O)O1 | -4.6%
34 | COC(=O)C(C)(NC(=O)C(CC(=O)OC(C)(C)C)NC(=O)OC(C)(C)C)c1ccccc1 (stereo not given) | 35.8%
35 | CC(=O)/C(=C\n1c(=S)[nH]c2ccc([N+](=O)[O-])cc21)C(=O)Nc1ccccc1C | -2.8%
36 | N#Cc1cccc2c(S(=O)(=O)O)cccc12 | -17.3%
37 | c1ccc2cc3c(cc2c1)OP1(=NP2(=NP4(=N1)Oc1cc5ccccc5cc1O4)Oc1cc4ccccc4cc1O2)O3 | 18.8%
38 | CC(C)CC(NC(=O)OC(C)(C)C)C(=O)NC(CCC(=O)OCc1ccccc1)C(N)=O (stereo not drawn) (Boc-Leu-Glu(OBn)-NH2; configuration not given here) | 19.9%
39 | N#CC(c1ccccc1)N1CCCN(C(C#N)c2ccccc2)C1c1ccccc1O (stereo not given) | 17.9%
40 | CN(N=O)C(=O)NC(C=O)C(O)C(O)C(O)CO (stereo not given) | 12.2%

test: NCI Yeast Anticancer Drug Screen. Data for the bub3 strain (AID 167); conditions: S. cerevisiae bub3 mutant strain, at 50.0 µM, hits give high values
Summary of the method: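 Steps: expose the mutant yeast strain to compound; grow alongside vehicle-treated cultures; measure growth; express inhibition against the vehicle cultures.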

Row | SMILES | growth inhibition
41 | C/C=C/C1OCC(C)(C)CO1 | -24.7%
42 | CCOC(=O)C(C(=O)OCC)C(C)(C)C | -3.85%
43 | O=C1C(=O)C(CCc2ccccc2)C(=O)/C1=C\c1ccccc1 (stereo not given) | -6.55%
44 | O=C(O)C(=O)O.[Co+3].[NH-]C(Cc1ccccc1)C(=O)[O-].[NH-]CCN(CC[NH-])CC[NH-] (stereo not given) | 2.7%
45 | O=C(O)CCc1c[nH]c(=S)[nH]1 | -1.7%
46 | Cc1c([N+](=O)[O-])cc(C(C)(C)C)c(OC(=O)C(Cl)(Cl)Cl)c1[N+](=O)[O-] | 88.9% (active)
47 | COc1cc(NCCC(=O)O)c2ncccc2c1 | -24.2%
48 | CC(=O)OCCOC1c2ccccc2-c2ccccc21 | 25.3%
49 | COc1ccc2c(c1)N1CCc3cc(OC)c(OC)cc3C1C2 (stereo not given) | 25%
50 | O=C(Nc1cccc2c1C(=O)c1cc(Cl)ccc1C2=O)c1ccccc1 | 5%
51 | O=c1c(CN(CCO)CCO)c(-c2ccccc2)sc2ccccc12 | -13.8%
52 | CCOP(=O)(OCC)C1=C(P(=O)(OCC)OCC)C(F)(F)C1(F)F | -0.95%
53 | C(=Nc1ccc2c(c1)Cc1ccccc1-2)c1ccc2c(c1)OCO2 | 3.05%
54 | CCCCOB(OCCCC)Oc1c(C(C)(C)C)cc(C)cc1C(C)(C)C | -10.2%
55 | CC1=CCC2N=C(c3ccccc3)CC2(C)C1=O (stereo not given) | -46.2%
56 | COc1c2cc(C(C)(C)C)cc1CSCc1cc(C(C)(C)C)cc(c1OC)CCCCC2 | -14.6%
57 | O=C(N/N=C/C=C/c1ccccc1)c1ccccc1O | 43.4%
58 | Oc1cc(CN2CCOCC2)c(O)c(CN2CCOCC2)c1CN1CCOCC1 | -1.05%
59 | c1ccc2c(c1)c1ccccc1c1c3ccccc3c3ccccc3c21 | 0.65%
60 | Clc1ccc(SCCCCSc2ccc(Cl)cc2)cc1 | 10.8%

Row | SMILES | growth inhibition
61 | CCCCNC(=O)Oc1cccc2ccccc12 | 29.8%
62 | NC(=O)C(=CN1C(=O)/C(=C/c2ccccc2O)SC1=S)C(N)=O | -4.85%
63 | COCC(C)(CO)CC(C)CO (stereo not given) | -7.1%
64 | Cc1cn(C2CC3OP(=O)(OCc4ccccc4)OCC3O2)c(=O)[nH]c1=O (stereo not given) | 8%
65 | NC(=O)SCC(=O)Nc1ccc2cccc3c2c1CC3 | 74.3% (active)
66 | CSC1=C(CCC(C)CCCC(C)CCCC(C)CCCC(C)CCCC(C)CCCC(C)C)C(=O)c2sccc2C1=O (stereo not given) | 11.5%
67 | O=CNC1CCCCC1c1ccc(C2CCCCC2NC=O)cc1 (stereo not given) | 6.2%
68 | Nc1ccccc1OCCOCCOc1ccccc1N | 14.9%
69 | CC1C2=C(CCCC2=O)O/C1=N\O (stereo not given) | 6.7%
70 | COc1ccccc1C(O)c1ccccc1 (stereo not given) | 9.3%
71 | O=C(CCc1nnc2s/c(=C\c3ccccc3)c(=O)n12)Nc1cc(Cl)ccc1Cl | 4.95%
72 | Cc1ccc2ccccc2[n+]1CC(=O)c1ccc2c(c1)OCO2 | -10.7%
73 | CC1(C)OC(=O)C(=Cc2ccc(O)cc2)C(=O)O1 | -21.5%
74 | COC(=O)C(C)(NC(=O)C(CC(=O)OC(C)(C)C)NC(=O)OC(C)(C)C)c1ccccc1 (stereo not given) | 36.7%
75 | CC(=O)/C(=C\n1c(=S)[nH]c2ccc([N+](=O)[O-])cc21)C(=O)Nc1ccccc1C | -20.4%
76 | N#Cc1cccc2c(S(=O)(=O)O)cccc12 | -2.85%
77 | c1ccc2cc3c(cc2c1)OP1(=NP2(=NP4(=N1)Oc1cc5ccccc5cc1O4)Oc1cc4ccccc4cc1O2)O3 | 15.7%
78 | CC(C)CC(NC(=O)OC(C)(C)C)C(=O)NC(CCC(=O)OCc1ccccc1)C(N)=O (stereo not drawn) (Boc-Leu-Glu(OBn)-NH2; configuration not given here) | 24.4%
79 | N#CC(c1ccccc1)N1CCCN(C(C#N)c2ccccc2)C1c1ccccc1O (stereo not given) | 18.4%
80 | CN(N=O)C(=O)NC(C=O)C(O)C(O)C(O)CO (stereo not given) | 0.4%
